Source: PubChem BioAssay
Coupling enz: counter-screen for Giardia aldolase inhibitors: coupling enzyme system | activity change, negative = inhibition, % at 58.2 µM, hits read low | AID 2472 | hit rate 0.67% among 290,000 | coupling enzyme system counterscreen, AmpLite Red fluorescence; in the data active means activity change below about -30%; further: on the % scale 0 is the no-effect control and ±100 the full control effect
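Compounds tested against the coupling enzymes alone at 57.5 uM final; readout was AmpLite Red fluorescence (525/598 nm) after 20 min at RT.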
Tau fluor cs: counter-screen for tau fibril formation inhibitors. tau K18 P301L Alexa594 fluorescence, heparin fibrillization. Potency, µM (titrated, usually from 57.7 µM), for the others: at the highest dose activity change, negative = decrease. hit rate 0.93% among 280,000. AID 1463; further: potency means the concentration at half of the fitted maximal effect; on the % scale 0 is the no-effect control and ±100 the full control effect; nearly all actives have a fitted effect of over 55% in size
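Human K18 P301L tau (15 uM unlabeled plus 0.24 uM Alexa 594-labeled, final) in 100 mM sodium acetate pH 7 was mixed with compound and 20 uM heparin and incubated 6 hr at 37 C.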
G9a inh: G9a (human) methyltransferase inhibition | Q96KQ7 | G9a H3K9 monomethylation, AlphaScreen, 2 h | Potency, µM (doses to about 102 µM), without a hit: at the highest dose activity, negative = inhibition, actives largely listed as inhibitors | hit rate 8.8% among 350,000 | AID 504332; further: potency means the concentration at half of the fitted maximal effect; on the % scale 0 is the no-effect control and ±100 the full control effect; nearly all actives have a fitted effect of over 75% in size
Target sequence (Q96KQ7 913-1193 limits assumed): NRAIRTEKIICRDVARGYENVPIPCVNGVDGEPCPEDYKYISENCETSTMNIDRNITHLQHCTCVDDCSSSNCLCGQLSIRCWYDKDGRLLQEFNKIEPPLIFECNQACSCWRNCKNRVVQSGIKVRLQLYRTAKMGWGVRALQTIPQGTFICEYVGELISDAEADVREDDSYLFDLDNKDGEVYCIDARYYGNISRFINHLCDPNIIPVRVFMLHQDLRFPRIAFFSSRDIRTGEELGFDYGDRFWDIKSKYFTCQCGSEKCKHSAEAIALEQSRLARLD
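AlphaScreen read-out: biotin-H3K9 peptide (500 nM) methylation by 20 nM enzyme with 20 uM SAM, 2 h at room temperature after 15 min compound preincubation; anti-monomethyl H3K9 antibody plus donor/acceptor beads, 10 min dark.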
Tau fibril FP: blocks human tau fibril formation measured by polarization; P10636; hit rate 0.39% among 280,000; AID 1468; K18 P301L tau heparin fibrillization, Alexa594 FP, 6 h; Potency, µM (top dose mostly 57.7 µM), for the others: top-dose activity, negative = inhibition, usual class: inhibitors; further: potency means the concentration at half of the fitted maximal effect; on the % scale 0 is the no-effect control and ±100 the full control effect; nearly all actives have a fitted effect of over 55% in size
Target sequence (P10636 561-689 P618L limits assumed): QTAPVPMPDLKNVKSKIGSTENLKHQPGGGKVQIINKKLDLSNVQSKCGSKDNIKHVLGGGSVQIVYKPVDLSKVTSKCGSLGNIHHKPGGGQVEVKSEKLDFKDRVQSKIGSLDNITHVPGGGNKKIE
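Human tau K18 […] P301L fragment, 15 uM unlabeled plus 0.24 uM Alexa 594-labeled tau (final), with compound and 20 uM heparin in 100 mM sodium acetate pH 7; 6 hr at 37 C, then Alexa 594 FP read.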
Tau ThT inhib: blocks human tau fibril formation measured by thioflavin T. P10636. recombinant tau K18 P301L (four-repeat tau fragment), heparin-induced fibrillization, ThT fluorescence. Potency, µM (highest dose often 57.4 µM), for the others: at the highest dose activity, negative = inhibition, actives largely listed as inhibitors. hit rate 2.1% among 270,000; further: potency means the concentration at half of the fitted maximal effect; on the % scale 0 is the no-effect control and ±100 the full control effect; nearly all actives have a fitted effect of over 55% in size
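Tau K18 P301L fragment (15 uM unlabeled plus 0.24 uM Alexa 594-labeled) in 100 mM sodium acetate pH 7 with compound, fibrillization induced by 20 uM heparin for 6 hr at 37 C. Thioflavin T (30 uM) added, fluorescence read after 1 hr (ex 450, em 510 nm).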
Sfp PPTase inh: inhibitors of Bacillus subtilis Sfp phosphopantetheinyl transferase; Biochemical Sfp PPTase activity, qHTS; Potency, µM, for the others: largest response in the series, negative = inhibition, usual class: inhibitors; hit rate 3.5% among 310,000;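 further: the enzyme is Sfp with the accession as filed and its product quenches rhodamine fluorescence; potency means the concentration at half of the fitted maximal effect; 0% = enzyme reaction without inhibitor and -100% = no enzyme wells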
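Fluorescence-quenching assay: 15 nM Sfp-PPTase preincubated 15 min at room temperature with compound, then 5 uM rhodamine-CoA and 12.5 uM BHQ-2-labelled YbbR peptide added. Fluorescence (ex 525/em 598 nm) read at start and after 30 min; difference gives rate.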
Sfp PPTase conf: Sfp phosphopantetheinyl transferase inhibition, confirmation. shares compounds with Sfp PPTase inh. Sfp PPTase enzymatic assay, qHTS titration. Potency, µM (highest dose often 114 µM), for the others: at the highest dose activity change, negative = inhibition, most hits filed as inhibitors. hit rate 79% among 380. AID 2701;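 further: potency means the concentration at half of the fitted maximal effect; plate controls were uninhibited Sfp reaction for no effect and no enzyme control for full effect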
Target sequence (Q9F4F7 whole entry, looked up): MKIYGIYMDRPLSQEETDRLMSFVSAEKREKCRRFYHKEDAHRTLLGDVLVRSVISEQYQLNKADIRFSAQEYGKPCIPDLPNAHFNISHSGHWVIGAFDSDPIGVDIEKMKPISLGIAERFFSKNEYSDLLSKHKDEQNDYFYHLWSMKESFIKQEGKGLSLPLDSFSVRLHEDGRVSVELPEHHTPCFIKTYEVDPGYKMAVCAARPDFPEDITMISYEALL
Sfp gel assay: Blocks Sfp PPTase activity, gel read-out | Potency, µM, hits mostly inhibitors | shares compounds with Sfp PPTase inh | purified Sfp, gel-based phosphopantetheinylation read-out | hit rate 20% among 210;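 active means potency below 100 µM; inconclusive means dose-dependent response but potency above 100 µM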;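 further: band intensities scaled against SCH202676 control wells before curve fitting; potency is an IC50 for inhibitors of Sfp transfer activity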
Casp1 confirm: blocks human caspase-1 activity in concentration-response. shares compounds with Coupling enz. purified caspase-1, fluorogenic substrate cleavage. Potency, µM (titrated, usually from 57.5 µM), for inactives: at the highest dose activity change, negative = inhibition, usual class: inhibitors. hit rate 20% among 60. AID 896; active means well fitted inhibition curve with a large enough effect in the main read-out, with a control signal flat; inconclusive means small, poorly fitted or top-dose-only effect, or a change in a side signal; inactive means no such curve, though single readings can be large or run the other way
CASP7 inh CRC: blocks human caspase-7 activity in concentration-response | 60 tested, under 10 active | AID 897 | shares compounds with Coupling enz | Potency, µM (top dose mostly 57.5 µM), inactives show at the top dose activity change, negative = inhibition, usual class: inhibitors | recombinant caspase-7, fluorogenic substrate cleavage; active means well fitted inhibition curve with a large enough effect in the main read-out, with a control signal flat, not every such curve was filed as active; inconclusive means small, poorly fitted or top-dose-only effect, or a change in a side signal; inactive means no such curve, though single readings can be large or run the other way
Casp7 cysteine: inhibits caspase-7 in cysteine buffer, redox counter-screen; shares compounds with Coupling enz; caspase-7 enzyme with cysteine, fluorogenic substrate, redox counterscreen; 60 tested, under 10 active; Potency, µM (doses to about 57.5 µM), inactives show top-dose activity change, negative = inhibition, actives largely listed as inhibitors; active means well fitted inhibition curve with a large enough effect in the main read-out, with a control signal flat; inconclusive means small, poorly fitted or top-dose-only effect, or a change in a side signal; inactive means no such curve, though single readings can be large or run the other way
Casp1 cysteine: caspase-1 inhibition with cysteine present | shares compounds with Coupling enz | recombinant caspase-1, fluorogenic substrate, cysteine buffer | Potency, µM (series often up to 57.5 µM), without a hit: at the highest dose activity change, negative = inhibition, actives largely listed as inhibitors | 60 tested, under 10 active | AID 929; active means well fitted inhibition curve with a large enough effect in the main read-out, with a control signal flat; inconclusive means small, poorly fitted or top-dose-only effect, or a change in a side signal; inactive means no such curve, though single readings can be large or run the other way
The depositor's hits bear a star; i = inactive; u = inconclusive; x = no result shown; ! = not active in a repeat; [ ] = remark or other dose. In the library only some 11% were active in any assay of this set; here they are far more common. Unless noted, the call rests on the fitted dose curve; in most records, active means well fitted curve in the direction sought with a large enough effect; inconclusive means small, poorly fitted or top-dose-only effect, or another doubt; inactive means no such curve, though single readings can be large; an effect the other way counts as inactive or inconclusive.

SMILES	Coupling enz	Tau fluor cs	G9a inh	Tau fibril FP	Tau ThT inhib	Sfp PPTase inh	Sfp PPTase conf	others
COc1cccc(N2CCN(C(=O)c3ccc(CS(=O)c4ccc(Cl)cc4)o3)CC2)c1 (stereo not drawn)	x	x	-19.9%	x	x	1.7%	x
COc1cccc(CNc2ccc(N3CCC(C)CC3)cc2)c1OC	-10.9	u	u	u	17.8µM*	10µM*	u	Sfp gel assay=i
COc1ccc(Nc2nc(Cl)c(C=O)s2)cc1	-0.5	u	-1.1%	-2.4%	u	3.9%	x
CCOC(=O)c1c(-c2ccc(C)o2)csc1NC(=O)COC(=O)c1cccs1	-0.3	0.5%	10µM*	4.7%	-9.9%	10µM*	21µM*	Sfp gel assay=u
CC1=C(C(=O)O)N2C(=O)[C@@H](NC(=O)[C@@H](N)c3ccc(O)cc3)[C@@H]2SC1	-0.4	x	7.8%[21.5 µM]	x	x	31.6µM*	-1.9%[53.7 µM]	Sfp gel assay=u
CCc1cccc(CC)c1-n1c(-c2cccnc2)n[nH]c1=S	-1.8	6.1%	u	2.9%	0.2%	-10.4%	x
Cc1ccc(NC(=O)c2cccn2-c2nnc(N3CCCCC3)s2)cc1Cl	x	u	-35.0%[59 µM]	-4.6%	-6.4%	x	x
COc1cc2c(C=O)c3c4c(cc(OC)c(OC)c4c2cc1OC)CCN3C	-33.5*	u	x	-8.4%	14.1µM*	-19.4%	x	Casp1 confirm=12.6µM*;CASP7 inh CRC=u;Casp7 cysteine=-8.5%;Casp1 cysteine=u
CC(=O)n1nc(-c2ccco2)nc1SCc1ccccc1	1.2	-5.8%	44.7µM*	2.1%	u	-15.1%	x	Casp1 confirm=-2.9%;CASP7 inh CRC=2.4%;Casp7 cysteine=-0.9%;Casp1 cysteine=7.9%
Cc1cc2nc(-c3ccc(OCc4ccccc4C)cc3)cc(C(F)(F)F)n2n1	x	-6.5%	54.4%[59 µM]	6.4%	-14.2%	x	x
NC(=O)c1ccc(NC(=O)COC(=O)/C=C/c2ccc3c(c2)OCO3)cc1	3.2	-15.6%	-3.9%	u	-12.3%	-8.8%	x
On1c2c(c3c4nonc4ccc31)CCCC2	-59.5*	u	u	u	7.94µM*	44.7µM*	66.3µM*
CO/N=C(/C(=O)N[C@@H]1C(=O)N2C(C(=O)O)=C(CSc3cnns3)CS[C@H]12)c1csc(N)n1	x	x	u	x	x	39.8µM*	52.7µM*	Sfp gel assay=55.6µM*
COc1ccc(NC(=S)NNC(=O)c2ccccc2OC(F)F)cc1	2.3	-3.0%	u	3.7%	-12.9%	2.6%	x
O=C1C(SCCO)=C(SCCO)C(=O)c2ccccc21	-55.6*	2µM*[quencher]	1.26µM*!	2.51µM*	14.1µM*	0.282µM*!	x	Casp1 confirm=-44.1%;CASP7 inh CRC=-17.6%;Casp7 cysteine=-13.9%;Casp1 cysteine=-7.9%
CC(=O)Nc1sc(NC(=O)c2ccccc2)nc1-c1cccs1	1.5	-11.7%	5.3%	-1.4%	u	0.0%	x
Nc1ccc(O)c(C(=O)O)c1	-45.7*	x	3.16µM*	x	x	44.7µM*	x	Casp1 confirm=-18.2%;CASP7 inh CRC=-35.4%;Casp7 cysteine=-36.4%;Casp1 cysteine=-1.8%
Cc1ccc(-c2cc(-c3ccccc3)[nH]c(=S)c2C#N)cc1	1.7	-18.9%	39.3%[59 µM]	0.4%	u	8.2%	x
CN1CCN2c3ccccc3Cc3ccccc3C2C1 (stereo not drawn)	-3.5	-8.0%	35.5µM*	4.6%	-5.7%	44.7µM*!	u	Sfp gel assay=u
C/C(=N\Nc1cccc2cccnc12)c1ccccc1O	-0.9	u	-10.1%	-0.1%	u	-23.4%	x
NS(=O)(=O)c1ccc(NC(=S)NCc2ccccc2Cl)cc1	0.1	-11.3%	u	1.9%	1.4%	-15.5%	x
Nc1ccc(N)c(Cl)c1	x	x	x	x	x	x	x	Casp1 confirm=-3.7%;CASP7 inh CRC=0.8%;Casp7 cysteine=-3.0%;Casp1 cysteine=4.3%
Nc1c(C(=O)NC2CC2)sc2nc3c(c(-c4ccco4)c12)CC/C3=C/c1ccco1	-34.7*	u	3.16µM*	u	8.91µM*	5.01µM*	8.35µM*
CCCC(=O)Nc1ccc(-c2csc(NNC(C)=O)n2)cc1	2.4	u	35.5µM*	-18.4%	x	5.01µM*	u	Sfp gel assay=u
Cc1ccc(C(=O)Nc2cccc(C(F)(F)F)c2)cc1Nc1ccccn1	0.7	u	-6.3%[12.7 µM]	-6.5%	-3.3%	-1.9%	x
SMILES	Coupling enz	Tau fluor cs	G9a inh	Tau fibril FP	Tau ThT inhib	Sfp PPTase inh	Sfp PPTase conf	others
O=C(CC(Nc1ccccc1Cl)C(=O)O)c1ccccc1 (stereo not drawn)	4.4	-10.6%	u	u	u	3.98µM*	13.2µM*	Sfp gel assay=u
CCOc1cc(C(=O)Nc2ccc3c(c2)OCO3)ccc1OC(F)F	-9.9	u	-26.1%[59 µM]	-0.8%	u	8.9%	x
CCOC(=O)c1cc(-c2ccccc2)sc1NC(=O)c1ccc(OC)cc1	7.3	-0.7%	u	-7.5%	-7.9%	14.1µM*	8.35µM*
CC(C)(C)c1ccc(OCCC(=O)NCCc2ccc(S(N)(=O)=O)cc2)cc1	x	x	u	x	x	20µM*	11.8%
COc1ccc(/C=C/C(=O)NCCN2CCOCC2)cc1OC	1.1	-1.2%	u	9.2%	-5.0%	12.5%	x
CC1(c2ccccc2)NC(=O)N(CC(=O)Nc2ccc(S(=O)(=O)Nc3ncccn3)cc2)C1=O (stereo not drawn)	x	x	14.5%[2.33 µM]	x	x	x	x
CCC[C@H](CN[C@@H](CNC)[C@H](C)CC)NCCc1cc(C(F)(F)F)cc(C(F)(F)F)c1	-0.9	x	-4.9%	x	x	20.0%	x
